Reference: PubChem BioAssay (NCI)
About 79,000 compounds went through this panel and 15% of them were active in at least one assay; those are over-represented in the sample as a whole. Rule as the data show it: active = growth inhibition above about 70%; inactive = the rest.

Tests used:
[1] = NCI Yeast Anticancer Drug Screen. Data for the rad50 strain (AID 155);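 also: 0% = growth of vehicle-only cultures of the same strain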; conditions: S. cerevisiae rad50 strain growth inhibition; at 50.0 µM; stronger effect = higher value
Procedure, shortened: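 Compounds were tested on a yeast strain with an engineered DNA damage repair alteration; the reported value is growth inhibition normalised to vehicle treatment.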

[2] = NCI Yeast Anticancer Drug Screen. Data for the mec2-1 strain (AID 157); conditions: S. cerevisiae mec2-1 strain, at 50.0 µM, stronger effect = higher value
Procedure, shortened: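 Strain: mec2-1 (DNA repair/cell cycle alteration). Compound exposure, then growth measured; inhibition expressed relative to vehicle.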

[3] = NCI Yeast Anticancer Drug Screen. Data for the sgs1 mgt1 strain (AID 161);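 also: 0% = growth of cultures given vehicle only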; conditions: S. cerevisiae sgs1 mgt1 strain, at 50.0 µM, stronger effect = higher value
Procedure, shortened: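 Inhibition of yeast growth, normalised to vehicle-treated controls, is reported for a strain bearing genetic alterations in DNA damage repair.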

[4] = NCI Yeast Anticancer Drug Screen. Data for the cln2 rad14 strain (AID 165);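 also: 0% = growth equal to vehicle treated cultures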; conditions: S. cerevisiae cln2 rad14 strain, at 50.0 µM, stronger effect = higher value
Procedure, shortened: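 Compounds are applied to the cln2 rad14 yeast strain, and growth is then compared with that of vehicle-treated cultures to give inhibition.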

[5] = NCI Yeast Anticancer Drug Screen. Data for the bub3 strain (AID 167); conditions: S. cerevisiae bub3 mutant strain, at 50.0 µM, stronger effect = higher value
Procedure, shortened: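 Growth of a checkpoint-deficient yeast mutant is measured after compound exposure. Values represent inhibition relative to vehicle.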

[6] = NCI Yeast Anticancer Drug Screen. Data for the mlh1 rad18 strain (AID 175); conditions: S. cerevisiae mlh1 rad18 strain growth inhibition; at 50.0 µM; stronger effect = higher value
Procedure, shortened: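 Read-out is yeast growth inhibition, calculated against vehicle-only controls. The compound was applied to a strain engineered with DNA damage repair alterations.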

Measured: growth inhibition

O=C(/C=C/C(=O)c1ccc(O)cc1)Oc1ccccc1
inactive: [1] 33.1% | [2] -3.75% | [3] 1.1% | [4] -15.3% | [5] 12.9% | [6] 18.1%

CC1=NC(=O)CNN1C1=NNC2(C(=O)N1)c1ccccc1-c1ccccc12
inactive: [1] -11.1% | [2] -7.3% | [3] -15.2% | [4] 0.85% | [5] -7.3% | [6] -25.1%

C=CCCCCCCCCC(=O)NCc1nc2ccccc2[nH]1
inactive: [1] 20.6% | [2] 21.6% | [3] 25.9% | [4] 1.15% | [5] 5.9% | [6] 69.1%

Cc1nnc2n1N=C(c1ccccc1)C(c1ccccc1)S2 (configuration not stated)
inactive: [1] 31.8% | [2] 29.9% | [3] 33.5% | [4] 25.9% | [5] 57.4% | [6] 40.3%

COC(=O)N1CCc2c([nH]oc2=O)C1
inactive: [1] -6.75% | [2] -5.4% | [3] -4.5% | [4] -13.4% | [5] -0.8% | [6] -3.75%

COCCCn1c(-c2ccc(Cl)cc2)nn2c(=O)c3ccccc3nc2c1=O
inactive: [1] 20% | [2] -1.75% | [3] 17.2% | [4] 10.2% | [5] 13.4% | [6] 7.45%

CN(C)C(=O)Nc1cccc2nsnc12
inactive: [1] 12.4% | [2] -2.75% | [3] 11% | [4] -50.5% | [5] -5.95% | [6] 29.6%

COc1ccc(CC(=O)OCCCl)cc1OC
inactive: [1] -17% | [2] -22.4% | [3] 3% | [4] -26.4% | [5] 44.1% | [6] -20.7%

CCCCCCCCCCCCCCCCCCN(C)C
inactive: [1] 54% | [2] 23.1% | [3] 13.8% | [4] -64.9% | [5] 46.7% | [6] 25.9%

C/C(=C/CNc1ncnc2c1ncn2CCC(=O)O)CO
inactive: [1] -22.4% | [2] 12.5% | [3] -31.7% | [4] 1.65% | [5] 1.7% | [6] -0.5%

C=C1C(=O)OC2CC(C)C3CC(O)OC(OCC)C3(C)CC12 (configuration not stated)
inactive: [1] 24.1% | [2] 20.3% | [3] 12.4% | [4] 22.8% | [5] 32.2% | [6] -16.8%

CC(=O)OC1CC(OC(C)=O)C(OC(C)=O)CC1OC(C)=O (configuration not stated)
inactive: [1] 7.95% | [2] -5.15% | [3] -9.45% | [4] -18.2% | [5] 1.05% | [6] 12.6%

COc1ccc(CC2c3cc(OC)c(OC)cc3CCN2C(=O)c2ccccc2)cc1OC (configuration not stated)
inactive: [1] 10% | [2] -18.9% | [3] 9.5% | [4] 16.3% | [5] 10.7% | [6] 1.45%

CC(=O)NC(CCCNC(=O)N(CCCl)N=O)C(=O)NCc1ccccc1 (configuration not stated)
inactive: [1] -1.85% | [2] -16.5% | [3] 1.75% | [4] 23.3% | [5] 2.65% | [6] -13.6%

O=C1NC2OCC(O)C(O1)C2O (configuration not stated)
inactive: [1] 3.85% | [2] 1% | [3] -13.3% | [4] 7.75% | [5] -2.25% | [6] 16.3%

N#Cc1nc(C2=C(Cl)c3ccccc3OC2)[nH]c1C#N
inactive: [1] 40% | [2] 42.9% | [3] 46.5% | [4] 56.5% | [5] 50.6% | [6] 31.8%

CCOc1ccc(/C=C2\N=C(c3ccccc3)OC2=O)cc1OC
inactive: [1] 8.5% | [2] 12.5% | [3] 4% | [4] 0.75% | [5] 5.85% | [6] 2.4%

CNC(CCCC1CCCCC1)C(=O)O (configuration not stated)
inactive: [1] -2.85% | [2] 5.7% | [3] -0.15% | [4] 11.4% | [5] 12.8% | [6] -7.35%

COc1ccc(-c2cc(=O)c3cc(O)ccc3o2)c(OC)c1OC
inactive: [1] 8% | [2] 16% | [3] 11.4% | [4] -6.95% | [5] -6.5% | [6] -10.8%

O=S1(=O)CCCCc2ccccc21
inactive: [1] 7.35% | [2] -0.75% | [3] 3.75% | [4] -9.35% | [5] 1.85% | [6] -23.2%

CCOC(=O)CC/C(=C\NC(=O)c1ccccc1)NC(=O)c1ccccc1
inactive: [1] -9% | [2] -26.4% | [3] -21.6% | [4] 16.2% | [5] -9.55% | [6] 1.9%

CCN(CC)CC1(CC)COC(c2ccccc2)(c2ccccc2)OC1
inactive: [1] -3.3% | [2] -21.4% | [3] -18.6% | [4] -26.3% | [5] -14.2% | [6] -34.5%

CC1(O)CCCCCCC1
inactive: [1] 0.85% | [2] -3.6% | [3] 26.6% | [4] 0.7% | [5] 7.9% | [6] 7.8%

CCOC(=O)c1nc[nH]c1C(=O)OCC
inactive: [1] 17.5% | [2] -7.25% | [3] -6.1% | [4] 11% | [5] -1.35% | [6] 12%

COc1ccc(C(O)c2ccc(C)cc2)cc1 (configuration not stated)
inactive: [1] -14.1% | [2] -4.2% | [3] -43% | [4] -27.6% | [5] -27.4% | [6] -17.3%

CCCCCCCCc1ccccc1
inactive: [1] 34.6% | [2] 30.9% | [3] 35.6% | [4] 13.5% | [5] 9.75% | [6] 21.8%

c1ccc(-c2ccccc2N=C2N=NN=N2)cc1
inactive: [1] -1% | [2] -6.9% | [3] 2.2% | [4] -16.4% | [5] -13.6% | [6] 6.55%

CC(=O)Nc1ccccc1C
inactive: [1] 11.9% | [2] -7.1% | [3] -0.55% | [4] -5.65% | [5] 5.2% | [6] 3.05%

CC(O)C(=O)N(CCO)CCO (configuration not stated)
inactive: [1] -5.4% | [2] -21.9% | [3] -13.4% | [4] -35.8% | [5] 3.5% | [6] 10.3%

Nc1ccc(SCCC(=O)O)cc1
inactive: [1] 18.9% | [2] 0.7% | [3] -0.25% | [4] 2.1% | [5] 5.95% | [6] -13.3%

COc1ccc(C(O)C2CC(=O)NN=C2C)cc1OC (configuration not stated)
inactive: [1] 8.05% | [2] -0.85% | [3] -3.3% | [4] 6.7% | [5] 8.7% | [6] -1.7%

CNC(=O)NC1C(O)COC(OC)C1O (configuration not stated)
inactive: [1] -2.65% | [2] 3.4% | [3] -0.6% | [4] -37.1% | [5] -4.15% | [6] 0.25%

CC(C)c1ccccc1NC(=O)C(=O)Cc1nc2ccccc2s1
inactive: [1] 23.2% | [2] 7.2% | [3] 19.7% | [4] -36.1% | [5] 38.3% | [6] 51.4%

N#CC(N)=NC1CCC(C2CCC(O)CC2)CC1 (configuration not stated)
inactive: [1] 6.65% | [2] 2.4% | [3] -6.25% | [4] -1.3% | [5] 16.1% | [6] 10.7%

COc1ccc(OC)c(C(O)P(=O)(c2ccccc2)c2ccccc2)c1 (configuration not stated)
inactive: [1] 12.5% | [2] 1.65% | [3] 31.4% | [4] 12.2% | [5] 27.1% | [6] 27.2%

COC(=O)C1CC(c2ccc(Cl)cc2)=NO1 (configuration not stated)
inactive: [1] 36.4% | [2] 8.25% | [3] 8.5% | [4] 5.3% | [5] 1.5% | [6] 47.1%

CC(O)COC(C)COC(C)c1ccccc1 (configuration not stated)
inactive: [1] 1.6% | [2] 0.3% | [3] -4% | [4] -2.35% | [5] 2.2% | [6] 4.65%

NS(=O)(=O)c1ccc(NC(=O)C2C(=O)N(c3ccc(S(N)(=O)=O)cc3)C(=O)/C2=N/O)cc1 (configuration not stated)
inactive: [1] 9.55% | [2] 0.25% | [3] 9.8% | [4] -26.4% | [5] 2% | [6] 33.1%

CS(=O)(=O)Nc1ccccc1-c1nc2ccccc2c(=O)o1
inactive: [1] 26.6% | [2] 30.7% | [3] 27.2% | [4] 14.3% | [5] 33.2% | [6] 27.7%

CCOc1ccccc1NC(=O)CC(=O)N1N=C(C)C(N=Nc2ccccc2C(=O)O)C1=O (configuration not stated)
inactive: [1] 18.1% | [2] 3.5% | [3] 1.6% | [4] -2.3% | [5] -3.35% | [6] 17.6%

CC(C)CCN(CCCNc1c2c(nc3ccc(Cl)cc13)CCCC2)CCC(C)C
inactive: [1] -1.65% | [2] -9.4% | [3] -7.55% | [4] -34.4% | [5] -1.25% | [6] 4.95%

Cn1c(=O)cc(NC2OC(CO)C(O)C(O)C2O)[nH]c1=O (configuration not stated)
inactive: [1] 2.1% | [2] -3.3% | [3] 24.8% | [4] -5.3% | [5] 0.75% | [6] 11.5%
